Measured values from PubChem BioAssay (NCI).
About 83,000 compounds went through this panel and 20% of them were active in at least one assay; those are over-represented in the sample as a whole.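 Results are percent growth after 48 hours of single-concentration exposure. 100 means growth as in untreated cells, lower positive values show inhibition; negative values down to -100 show cell death.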 A number with no mark means an inactive call. Calls of active or inactive are those of the source. How the source made its calls: active means growth percent below 10; inactive means the rest.

These compounds were tested on UACC-62 melanoma (assay: NCI-60 one-dose screen, 48 h (100 = growth as untreated, 0 = no growth, -100 = all killed)). Settings: 10 µM unless noted.

| Compound | growth |
| --- | --- |
| Cc1ccc2sc3c(NCCCNCCO)nc4ccccc4c3c(=O)c2c1 | -25.3% (active) |
| NCCOc1ncccc1/C=C1\c2ccccc2-c2ccc(F)cc21 | 34.8% |
| CNCCNc1nc2ccccc2c2c(=O)c3cc(OC)ccc3sc12 | 7.43% (active) |
| CC(C)c1ccc(S(=O)(=O)NC(=O)NC2CCCC2)cc1 | 94.7% |
| COc1cc(/C=C2\CN(C)C/C(=C\c3cc(CN4CCCC4)c(O)c(OC)c3)C2=O)cc(CN2CCCC2)c1O | 81.7% |
| Nc1ccccc1-c1ccc(-c2ccc(Cl)cc2)c2c1[nH]c1ccccc12 | 60.3% |
| O=C(Cn1cc(COc2ncnc3c2cnn3-c2ccccc2)nn1)Nc1ccccn1 | 80.8% |
| NCCOc1ccccc1/C=C1\c2ccccc2-c2ccc([N+](=O)[O-])cc21 | 20.7% |
| COc1cc(/C(C#N)=C/c2nc3c(N4CCOCC4)nc(Cl)nc3n2C)cc(OC)c1OC | 2.78% (active) |
| Cc1ccc2cccc(Oc3ccc(Nc4ncnc5onc(-c6ccccc6)c45)cc3)c2n1 | 63.8% |
| COC(=O)/C(CCC=C(C)C)=C1\[C@@H](OC(C)=O)C[C@@]2(C)[C@H]1C[C@@H](O)[C@H]1[C@@]3(C)CC[C@H](NCc4ccccc4)[C@@H](C)[C@@H]3CC[C@@]12C | 69.3% |
| COc1cc(/C=C/C(=O)c2ccc(Cl)cc2)cc(CN2CCCCC2)c1O | 87.4% |
| O=C(/C=C/c1ccc(Cl)cc1)c1ccc(Nc2nc(NCCO)nc(Nc3ccc(Cl)cc3)n2)cc1 | 60.7% |
| CN1CCN(Cc2ccc(NC(=O)c3[nH]ncc3Nc3cc(OC4CCCC4)ncn3)cc2)CC1 | 29.2% |
| Cn1c(/C=C(\C#N)c2ccccc2)nc2c(N3CCOCC3)nc(Cl)nc21 | -86.1% (active) |
| CCN1C(=O)N(CC)C2Nn3c(s/c(=C\c4ccccc4F)c3=O)=NC21 (centres undefined) | 36.7% |
| Cc1ccccc1CNC(=O)C1CN(c2ccc(Cl)cc2)N(c2ccc(Cl)cc2)C1=O (centres undefined) | 60.8% |
| CCCCC1CCc2cccc3c(SCC(=O)N(C)c4ccc(Cl)cc4)cc[n+]1c23 (centres undefined) | 96.3% |
| Clc1ccc(Oc2ccc(Nc3ncnc4onc(-c5ccccc5)c34)cc2)c(Cl)c1 | 81% |
| O=C(O)c1cn(C2CC2)c2cc(N3CCN(C(=O)C[n+]4ccccc4)CC3)c(F)cc2c1=O | 105% |

| Compound | growth |
| --- | --- |
| O=C(CSc1nc2ccccc2c(=O)n1-c1ccccc1)Nc1ccc(C(=O)/C=C/c2ccc(Cl)cc2)cc1 | 86% |
| Cc1nc(Nc2cn[nH]c2C(=O)Nc2ccc(CN3CCN(C)CC3)cc2)c2ccsc2n1 | 93.9% |
| CN1C(=O)N(C)C2Nn3c(s/c(=C4\C(=O)N(CCc5ccccc5)c5ccccc54)c3=O)=NC21 (centres undefined) | 44.7% |
| O=C(/C=C/c1ccc(C(F)(F)F)cc1)c1ccc(Nc2nc(NCCO)nc(N3CCOCC3)n2)cc1 | 56% |
| COc1cc(/C=C/C(=O)c2ccc(Nc3nc(NCCO)nc(N4CCOCC4)n3)cc2)cc(OC)c1OC | -31.7% (active) |
| COc1cc(/C=C2\CN(S(=O)(=O)c3ccccc3)C/C(=C\c3cc(CN4CCCC4)c(O)c(OC)c3)C2=O)cc(CN2CCCC2)c1O | -60% (active) |
| O=c1c2cc(F)ccc2sc2c(Nc3ccncc3)nc3ccccc3c12 | 66.7% |
| O=c1c2cc(F)ccc2sc2c(NCCN3CCCC3)nc3ccccc3c12 | 38.2% |
| CNC(=O)c1cc(Oc2ccc(CC(=O)Nc3cc(C(C)(C)C)cn3C)cc2)ccn1 | 62.9% |
| COc1cc2nc(NC3CCCC3)nc(NC3CCN(C(C)C)CC3)c2cc1OC | 94.6% |
| O=C(NCc1ccco1)C1CN(c2ccc(Cl)cc2)N(c2ccc(Cl)cc2)C1=O (centres undefined) | 24.4% |
| COc1cccc2cc(N(C)c3nc(C)nc4ccsc34)ccc12 | 43.4% |
| CN1C(=O)N(C)C2(c3ccccc3)OC(=S)NC12c1ccccc1 (centres undefined) | 92.5% |
| Nc1nc(-c2cnccn2)nn1-c1nc2ccccc2s1 | 101% |
| COc1ccc(N)c(-c2cc3c(c4c2[nH]c2ccc(OC)cc24)CCCC3)c1 | 69.5% |
| COc1cccc(/C(C#N)=C/c2nc3c(N4CCOCC4)nc(Cl)nc3n2C)c1 | -62.3% (active) |
| O=c1c(-c2nc3ccccc3[nH]2)cc2ccccc2n1Cc1cn(Cc2ccc(N3CCOCC3)cc2)nn1 | 79.2% |
| Cn1c2c(c(=O)[nH]c1=O)NC1=C(C(=O)c3ccccc31)C1(C=C(O)c3ccccc31)N2 (centres undefined) | 116% |
| COC(=O)/C(CCC=C(C)C)=C1\[C@@H](OC(C)=O)C[C@@]2(C)[C@H]1C[C@@H](O)[C@H]1[C@@]3(C)CC[C@H](NCCCNCCCCNCCCN)[C@@H](C)[C@@H]3CC[C@@]12C | 31.9% |
